# Test results published in PubChem BioAssay (EPA / NIEHS).
# Records with an inconclusive call do not appear. The source made the active and inactive calls. Rule for the calls, unless noted: active = hit-call score of the fitted dose curve at least 0.9, where 1 is the maximum; inconclusive = response in the unintended direction; inactive = score below 0.9.
# Experiments:
# [1] = test system: Thyroperoxidase (TPO), gene 54314; experiment: CCTE_Simmons_AUR_rTPO: CCTE's Amplex UltraRed Assay for Thyroperoxidase (TPO) Inhibition, Simmons Lab (AID 2283662);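 for AC50: potency for loss of signal meaning inhibition of peroxidase activity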
# How it was run: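 Endpoint is decreased Amplex UltraRed fluorescence after a 30-min, 37C reaction of rat thyroid microsomes with 300 uM H2O2. Eight test concentrations (5 nM–87.5 uM final) in 0.5% DMSO, three biological replicates each.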
# [2] = CCTE_Simmons_CellTiterGLO_HEK293T: Viability Assessment in CCTE's Assays for Thyroperoxidase (TPO) Inhibition, Simmons Lab (AID 2283665);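 for AC50: cells exposed to compound for 24 h before readout; actives reduce ATP signal below DMSO vehicle meaning cytotoxicity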
# How it was run: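 Cytotoxicity counter-screen: human HEK293T cells in low-serum (1% FBS) medium receive test chemical, 5 nM to 87.5 uM final, for 24 h; ATP is quantified by luciferase luminescence.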
# [3] = target: Luciferin 4-monooxygenase (Photinus pyralis) (UniProt P08659); experiment: CCTE_Simmons_QuantiLum_inhib_2: CCTE's Firefly Luciferase Inhibition Assay, Simmons Lab (AID 2283767)
# How it was run: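 Counter-screen for nonspecific enzyme inhibition: purified firefly luciferase incubated 30 min at 37C with chemicals up to 87.5 uM final, then luminescence measured after luciferin/dATP injection; activity fitted against DMSO baseline.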
# [4] = TOX21_p53_BLA_p5_viability: Viability Assessment in the Tox21 HCT-116 p53 Agonism Beta-lactamase Assay, Phase 5 (AID 2283600)
# How it was run: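 4000 cells/well; 5 h pre-incubation; DMSO compounds pin-transferred, 217-fold dilution; 16 h, 37C/5% CO2; CCF4-AM 2 h RT; CellTiter-Glo 30 min RT; luminescence.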
# [5] = target: Cellular tumor antigen p53 (Homo sapiens) (UniProt P04637); experiment: TOX21_p53_BLA_p4_ratio: Tox21 HCT-116 p53 Agonism Beta-lactamase Assay, Ratio, Phase 4 (AID 2283601)
# How it was run: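 HCT-116 p53 beta-lactamase reporter cells (4000/well) preincubated 5 h, then compound (217-fold dilution of DMSO stock) for 16 h at 37C. CCF4-AM substrate added 2 h at room temperature; 460/530 nm emission ratio fitted upward versus DMSO.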
# [6] = CCTE_Harrill_HTTr_Viability_MCF7: CCTE's 6-hour Cell Viability Assessment for the High-Throughput Transcriptomics (HTTr) Platform, in MCF-7 cells cultured in DMEM + 10% fetal bovine serum, Harrill Lab (AID 2284010; active = hit-call score of the fitted dose curve at least 0.9, where 1 is the maximum; inactive = score below 0.9)
# How it was run: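 Viability measured through PI dye exclusion by high-content imaging at 6 h post-dosing.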
# [7] = CCTE_Harrill_HTTr_Apoptosis_MCF7: CCTE's 6-hour Apoptosis Assessment for the High-Throughput Transcriptomics (HTTr) Platform, in MCF-7 cells cultured in DMEM + 10% fetal bovine serum, Harrill Lab (AID 2284011; active = hit-call score of the fitted dose curve at least 0.9, where 1 is the maximum; inactive = score below 0.9)
# How it was run: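 MCF-7 (DMEM + 10% FBS), 384-well; 8-pt dilution series, 6 h chemical exposure; caspase-3/7 activation via CellEvent Caspase 3/7 Green, HCI; bidirectional fit vs DMSO.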
# PGR (gene 5241) = PGR (gene 5241) (UniProt P06401); experiment: TOX21_PR_BLA_Followup_Antagonist_ratio: Tox21 HEK293 Progesterone Receptor (PR) Antagonism Beta-lactamase Follow-Up Assay, Ratio (AID 2283934);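 note: PR-UAS-bla HEK293T cells stimulated with 1 nM R5020 agonist for 16 hr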
# How it was run: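 Antagonist mode used 1 nM R5020 (final) as agonist on a beta-lactamase reporter line in HEK293T cells. Activity was taken from the substrate cleavage ratio after 16 hr exposure.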
# [8] = TOX21_PR_BLA_Followup_Agonist_viability: Viability Assessment in the Tox21 HEK293 Progesterone Receptor (PR) Agonism Beta-lactamase Follow-Up Assay (AID 2283935);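 note: signal loss means lower viability so actives are cytotoxic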
# How it was run: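 Multiplexed viability counter-screen: ATP-coupled luciferase signal measured after 30 min at room temperature, following 16 hr compound treatment of PR-UAS-bla HEK293T cells grown in charcoal-stripped serum.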
# [9] = TOX21_PR_BLA_Followup_Antagonist_viability: Viability Assessment in the Tox21 HEK293 Progesterone Receptor (PR) Antagonism Beta-lactamase Follow-Up Assay (AID 2283936);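 note: hits lower the luminescence signal meaning cytotoxicity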
# How it was run: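 PR-UAS-bla HEK293T cells (3,000/well, 2% charcoal-stripped FBS) given compound plus R5020 agonist, 16 h at 37C. CellTiter-Glo added after bla read, 30 min at room temperature; luminescence loss indicates cytotoxicity.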
# [10] = TOX21_PR_LUC_Followup_Antagonist_viability: Viability Assessment in the Tox21 HEK293 Progesterone Receptor (PR) Antagonism Luciferase Follow-Up Assay (AID 2283940)
# How it was run: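 Cellular ATP, measured with luciferase-coupled CellTiter-Glo, served as the viability endpoint after HEK293-PR-A-luc cells were exposed to test compounds for 16 h at 37C.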
# [11] = TOX21_PR_LUC_Followup_Agonist_viability: Viability Assessment in the Tox21 HEK293 Progesterone Receptor (PR) Agonism Luciferase Follow-Up Assay (AID 2283941);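 note: loss of signal means cytotoxicity so actives lower viability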
# How it was run: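 Luminescent ATP quantitation (CellTiter-Glo) serves as the read-out; a drop flags cytotoxic compounds. Cells are HEK293-PR-A-luc grown in 10% charcoal-stripped FBS, plated 3,000/well, and exposed to compound for 16 h.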
# [12] = target: Thyroid hormone receptor alpha (Rattus norvegicus) + Thyroid hormone receptor beta (Rattus norvegicus) (UniProt P18113+P63059); experiment: TOX21_TR_LUC_GH3_Antagonist_Followup: Tox21 GH3 Thyroid Hormone Receptor Antagonism Luciferase Follow-Up Assay (AID 2283942)
# How it was run: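 Antagonist mode: GH3 cells seeded 1,500/well, compounds at 15 concentrations (92 uM to 5nM final) plus T3 at 1.0 nM final, 24 h at 37C. Luciferase read with ONE-Glo after 30 min at room temperature.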
# THRA (gene 7067) = THRA (gene 7067) (UniProt P10827); experiment: TOX21_TRA_COA_Antagonist_Followup_ratio: Tox21 Thyroid Hormone Receptor alpha Antagonism through Coactivator Recruitment Follow-Up Assay, Ratio (AID 2283953)
# How it was run: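 This follow-up to the GH3 luciferase screen checks specificity in a cell-free format. It measures SRC-2 coactivator peptide binding to TRα LBD by TR-FRET and scores loss of ratio signal relative to DMSO.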
# [13] = TOX21_TRB_BLA_Antagonist_Followup_viability: Viability Assessment in the Tox21 Thyroid Hormone Receptor beta Antagonism Beta-lactamase (BLA) Follow-Up Assay (AID 2283961)
# How it was run: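 TRβ-bla HEK293T (human TRβ LBD fused to GAL4 DBD), 3,000 cells/well, 2% charcoal-stripped FBS, phenol red-free medium; 18 h compound exposure, 37C; CellTiter-Glo 30 min RT; luminescence, loss-of-signal readout.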
# [14] = target: Retinoic acid receptor RXR-alpha (Homo sapiens) (UniProt P19793); experiment: TOX21_TR_RXR_BLA_Antagonist_Followup_ratio: Tox21 Thyroid Hormone Receptor beta Retinoid X Receptor alpha (RXRa) Antagonism Beta-lactamase (BLA) Follow-Up Assay, Ratio (AID 2283972)
# How it was run: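 HEK293T RXRa-bla, 2% charcoal-stripped FBS medium, 16 h compound exposure at 37C, qHTS 11 conc x3. CCF4 FRET ratio ch2/ch1 (460:530), DMSO = baseline, loss-of-signal fit.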
# [15] = TOX21_TR_RXR_BLA_Antagonist_Followup_viability: Viability Assessment in the Tox21 Thyroid Hormone Receptor beta Retinoid X Receptor alpha (RXRa) Antagonism Beta-lactamase (BLA) Follow-Up Assay (AID 2283979)
# How it was run: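 RXRa-bla HEK293T cells (2,500/well, phenol red-free DMEM, 2% charcoal-stripped FBS) were attached 5 h, then exposed to compounds at 11 concentrations in triplicate for 16 h at 37C. Viability measured by CellTiter-Glo ATP luminescence, bidirectional fitting versus DMSO.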
# THRB (gene 7068) = THRB (gene 7068) (UniProt P10828); experiment: TOX21_TRB_COA_Antagonist_Followup_ratio: Tox21 Thyroid Hormone Receptor beta Antagonism through Coactivator Recruitment Follow-Up Assay, Ratio (AID 2283967)
# How it was run: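 Cell-free TR-FRET: GST-TRb LBD (5.0 nM) with fluorescein-SRC-2 peptide (200 nM) and Tb anti-GST antibody (2 nM), 0.10% BSA. 520:495 nm emission ratio normalized to DMSO (0%) and T3 (100%).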
# Chain of Luciferin 4-monooxygenase (Photinus pyralis) (P08659 whole entry, looked up): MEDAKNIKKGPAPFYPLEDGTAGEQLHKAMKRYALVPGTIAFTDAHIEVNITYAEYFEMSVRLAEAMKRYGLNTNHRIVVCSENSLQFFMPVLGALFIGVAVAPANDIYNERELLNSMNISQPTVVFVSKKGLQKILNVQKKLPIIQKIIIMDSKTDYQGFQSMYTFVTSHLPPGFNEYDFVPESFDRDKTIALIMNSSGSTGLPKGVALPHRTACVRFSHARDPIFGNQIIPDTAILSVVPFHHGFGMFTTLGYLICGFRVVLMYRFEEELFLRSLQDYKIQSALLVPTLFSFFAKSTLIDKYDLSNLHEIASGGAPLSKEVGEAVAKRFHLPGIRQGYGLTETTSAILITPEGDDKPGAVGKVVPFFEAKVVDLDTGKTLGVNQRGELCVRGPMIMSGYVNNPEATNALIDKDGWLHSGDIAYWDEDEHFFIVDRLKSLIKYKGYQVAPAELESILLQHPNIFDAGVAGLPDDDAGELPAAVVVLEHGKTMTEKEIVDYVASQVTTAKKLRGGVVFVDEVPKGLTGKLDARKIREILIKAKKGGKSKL
# Chain of Cellular tumor antigen p53 (Homo sapiens) (P04637 whole entry, looked up): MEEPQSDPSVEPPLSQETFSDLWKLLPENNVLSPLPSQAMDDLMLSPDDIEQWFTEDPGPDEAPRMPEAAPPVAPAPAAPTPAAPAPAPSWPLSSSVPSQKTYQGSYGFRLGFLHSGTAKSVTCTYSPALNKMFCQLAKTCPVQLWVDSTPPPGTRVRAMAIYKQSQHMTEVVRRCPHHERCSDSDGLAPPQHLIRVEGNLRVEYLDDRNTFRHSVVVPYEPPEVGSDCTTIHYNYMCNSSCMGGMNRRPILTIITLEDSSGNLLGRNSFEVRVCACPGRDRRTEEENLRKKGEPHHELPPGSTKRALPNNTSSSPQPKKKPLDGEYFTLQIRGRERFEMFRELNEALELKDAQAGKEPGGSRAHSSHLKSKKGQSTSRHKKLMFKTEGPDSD
# Chain of Retinoic acid receptor RXR-alpha (Homo sapiens) (P19793 whole entry, looked up): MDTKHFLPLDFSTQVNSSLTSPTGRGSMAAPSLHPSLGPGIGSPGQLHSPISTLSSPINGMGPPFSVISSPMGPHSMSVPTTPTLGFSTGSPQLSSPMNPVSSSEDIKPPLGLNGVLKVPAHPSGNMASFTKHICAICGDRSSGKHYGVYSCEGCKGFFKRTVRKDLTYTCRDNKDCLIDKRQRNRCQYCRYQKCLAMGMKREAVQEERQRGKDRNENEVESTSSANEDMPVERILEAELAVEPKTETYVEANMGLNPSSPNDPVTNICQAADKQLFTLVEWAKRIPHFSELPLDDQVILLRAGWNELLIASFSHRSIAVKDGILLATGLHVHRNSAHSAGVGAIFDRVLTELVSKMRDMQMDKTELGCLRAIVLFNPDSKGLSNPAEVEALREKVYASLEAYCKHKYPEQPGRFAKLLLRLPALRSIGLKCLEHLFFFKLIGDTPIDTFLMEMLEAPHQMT
# Chain of PGR (gene 5241) (P06401 whole entry, looked up): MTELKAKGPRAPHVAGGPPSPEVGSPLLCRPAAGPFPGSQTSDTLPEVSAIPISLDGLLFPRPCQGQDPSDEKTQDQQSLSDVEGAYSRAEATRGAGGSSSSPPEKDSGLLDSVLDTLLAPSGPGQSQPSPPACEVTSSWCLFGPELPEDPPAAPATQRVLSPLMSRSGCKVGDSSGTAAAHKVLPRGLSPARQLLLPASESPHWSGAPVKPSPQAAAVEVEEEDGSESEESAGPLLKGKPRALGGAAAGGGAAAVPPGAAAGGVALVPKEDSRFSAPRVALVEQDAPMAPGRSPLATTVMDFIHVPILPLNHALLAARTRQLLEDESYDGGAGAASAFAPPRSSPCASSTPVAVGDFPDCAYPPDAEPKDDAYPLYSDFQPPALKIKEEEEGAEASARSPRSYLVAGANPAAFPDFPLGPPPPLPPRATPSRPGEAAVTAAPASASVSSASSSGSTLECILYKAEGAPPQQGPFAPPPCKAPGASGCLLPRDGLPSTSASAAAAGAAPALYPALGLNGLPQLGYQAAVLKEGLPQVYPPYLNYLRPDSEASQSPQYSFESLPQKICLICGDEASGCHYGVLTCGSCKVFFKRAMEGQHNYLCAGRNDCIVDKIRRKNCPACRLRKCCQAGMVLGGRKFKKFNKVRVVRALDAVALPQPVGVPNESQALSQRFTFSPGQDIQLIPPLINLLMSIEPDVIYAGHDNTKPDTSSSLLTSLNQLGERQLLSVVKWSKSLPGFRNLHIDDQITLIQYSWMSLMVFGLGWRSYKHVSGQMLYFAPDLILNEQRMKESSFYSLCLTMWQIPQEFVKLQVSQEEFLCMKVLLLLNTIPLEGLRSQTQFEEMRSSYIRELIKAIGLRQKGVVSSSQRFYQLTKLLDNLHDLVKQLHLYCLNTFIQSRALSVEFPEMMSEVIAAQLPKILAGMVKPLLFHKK
# Chain of THRA (gene 7067) (P10827 whole entry, looked up, the tested form may be a part): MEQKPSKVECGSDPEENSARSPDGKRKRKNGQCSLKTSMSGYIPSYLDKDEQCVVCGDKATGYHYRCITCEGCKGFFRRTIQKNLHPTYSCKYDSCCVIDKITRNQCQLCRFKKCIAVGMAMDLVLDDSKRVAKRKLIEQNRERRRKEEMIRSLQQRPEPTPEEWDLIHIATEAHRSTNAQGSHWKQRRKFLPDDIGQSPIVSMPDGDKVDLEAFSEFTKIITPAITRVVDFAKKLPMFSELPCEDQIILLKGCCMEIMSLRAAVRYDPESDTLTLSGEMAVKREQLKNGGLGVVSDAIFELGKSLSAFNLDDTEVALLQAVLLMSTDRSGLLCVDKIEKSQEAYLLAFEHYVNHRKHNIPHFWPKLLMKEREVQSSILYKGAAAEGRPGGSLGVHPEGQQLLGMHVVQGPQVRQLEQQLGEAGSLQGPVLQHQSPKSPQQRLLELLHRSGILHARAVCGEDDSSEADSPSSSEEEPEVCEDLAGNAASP
# Chain of THRB (gene 7068) (P10828 whole entry, looked up, the tested form may be a part): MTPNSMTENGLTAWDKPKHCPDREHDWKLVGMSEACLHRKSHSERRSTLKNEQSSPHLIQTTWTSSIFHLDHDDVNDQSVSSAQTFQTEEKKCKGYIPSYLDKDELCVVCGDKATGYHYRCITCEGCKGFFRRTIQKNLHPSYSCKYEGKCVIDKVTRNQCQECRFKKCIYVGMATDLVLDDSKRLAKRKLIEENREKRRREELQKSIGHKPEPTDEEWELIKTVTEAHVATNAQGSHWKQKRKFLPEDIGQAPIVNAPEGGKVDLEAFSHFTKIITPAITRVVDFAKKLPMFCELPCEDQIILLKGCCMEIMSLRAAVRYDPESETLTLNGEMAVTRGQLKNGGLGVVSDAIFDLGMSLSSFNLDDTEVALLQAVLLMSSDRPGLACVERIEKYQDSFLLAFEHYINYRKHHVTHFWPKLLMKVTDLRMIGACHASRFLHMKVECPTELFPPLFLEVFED
structure (smiles),measurement,setting,value
CCOC(=O)c1cccc(O)c1,outcome,[1],inactive
same,outcome,[2],inactive
same,outcome,[3],inactive
CNCCC(Oc1ccccc1OC)c1ccccc1 (stereo not given),outcome,[4],inactive
same,outcome,[5],inactive
O=[N+]([O-])c1ccc2[nH]c(=S)[nH]c2c1,AC50,[1],0.315 µM (active)
same,outcome,[3],inactive
CCOC(=O)/C=C/C(=O)OCC,outcome,[4],inactive
same,outcome,[5],inactive
CCCCOC(=O)c1ccccc1O,outcome,[1],inactive
same,AC50,[2],53.6 µM (active)
same,outcome,[3],inactive
CNC(=O)N(c1ccccc1)c1ccccc1,outcome,[5],inactive
Cn1c(=S)[nH]c2ccccc21,AC50,[1],0.503 µM (active)
same,outcome,[3],inactive
O=C(c1ccccc1)c1ccc(O)cc1,outcome,[1],inactive
same,outcome,[2],inactive
same,outcome,[3],inactive
same,outcome,[6],inactive
same,outcome,[7],inactive
COc1c[nH]ccc1=O,outcome,[1],inactive
same,outcome,[3],inactive
S=c1[nH]c2cc(Cl)ccc2s1,AC50,[1],1.54 µM (active)
same,outcome,[2],inactive
same,outcome,[3],inactive
C=CC1CNC(=S)O1 (stereo not given),AC50,[1],10.6 µM (active)
same,outcome,[3],inactive
OCc1ncccc1O,outcome,[1],inactive
same,outcome,[2],inactive
same,outcome,[3],inactive
Clc1ccc2c(c1)Nc1ccccc1S2,AC50,PGR (gene 5241),19.4 µM (active)
same,outcome,[8],inactive
same,outcome,[9],inactive
CCO/C([O-])=N/c1c[n+](N2CCOCC2)no1,outcome,[4],inactive
same,outcome,[5],inactive
CC(C)(C)C(O)/C=C/c1ccc2c(c1)OCO2 (stereo not given),outcome,PGR (gene 5241),inactive
same,outcome,[8],inactive
same,outcome,[9],inactive
same,outcome,[10],inactive
same,outcome,[11],inactive
O=C1c2ccccc2-c2n[nH]c3cccc1c23,outcome,[12],inactive
same,outcome,THRA (gene 7067),inactive
same,outcome,[13],inactive
same,outcome,[14],inactive
same,outcome,[15],inactive
CCCCCCC[N+](CC)(CC)CCCCc1ccc(Cl)cc1,outcome,[12],inactive
same,outcome,THRA (gene 7067),inactive
same,outcome,THRB (gene 7068),inactive
same,outcome,[14],inactive
same,outcome,[15],inactive
